Values joined by “and” are separate entries in the source; they are usually repeats but may differ in a detail not shown here. Identical values can stand only once. About 2,000 (36%) of roughly 5,500 compounds were called active. Not shown: some 18% with an inconclusive outcome. Rule as the data show it: active = normalized growth mostly below about 0.91 (no sharp cut-off); inconclusive = no clear call, values can overlap the other calls; inactive = mostly above about 0.92. The list shows a part of the results.
Assay: chemical genetic growth profiling, strain panel (AID 1159580);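 also: tested at 20 µM; growth read once vehicle control cultures reached saturation at 30 °C; 1 = growth at the plate median or of vehicle wells; lower values mean less growth of the strain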
Conditions: S. cerevisiae deletion strains, growth OD

Measured: normalized growth

CC(=O)Oc1ccc2c(c1C(C)C)CCC1C(C)(C)CCC[C@]21C (stereo not given in full)
inactive: locus YAL013W, strain DEP1, hits give low values 1.02 | locus YAL021C, strain ccr4, hits give low values 0.996 | locus YAL026C, strain drs2, hits give low values 1.03 | locus YAL030W, strain snc1, hits give low values 1.01 | locus YBL061C, strain skt5, hits give low values 1.03 | locus YBR009C, strain hhf1, hits give low values 1.02 | locus YBR021W, strain FUR4, hits give low values 1.01 | locus YBR023C, strain chs3, hits give low values 1.03 | locus YBR171W, strain sec66, hits give low values 1.03 | locus YBR229C, strain ROT2, hits give low values 1.02 | locus YBR231C, strain swc5, hits give low values 1.03 | locus YBR279W, strain paf1, hits give low values 1.02 | locus YCL011C, strain gbp2, hits give low values 1.02 | locus YCL016C, strain dcc1, hits give low values 1.02 | locus YCL029C, strain bik1, hits give low values 0.997 | locus YCL061C, strain MRC1, hits give low values 1.01 | locus YCL069W, strain vba3, hits give low values 1.01 | locus YCR088W, strain abp1, hits give low values 1.02 | locus YDL005C, strain med2, hits give low values 1.02 | locus YDL035C, strain GPR1, hits give low values 1.03 | locus YDL040C, strain nat1, hits give low values 1 | locus YDL074C, strain BRE1, hits give low values 1.05 | locus YDL101C, strain DUN1, hits give low values 1.03 | locus YDL134C, strain PPH21, hits give low values 1.02 | locus YDL185W, strain tfp1, hits give low values 1 | locus YDL192W, strain arf1, hits give low values 1.01 | locus YDR001C, strain nth1, hits give low values 1.02 | locus YDR069C, strain doa4, hits give low values 1.02 | locus YDR101C, strain arx1, hits give low values 0.995 | locus YDR137W, strain rgp1, hits give low values 1.01 | locus YDR150W, strain NUM1, hits give low values 0.995 | locus YDR159W, strain sac3, hits give low values 1.06 | locus YDR162C, strain NBP2, hits give low values 1.02 | locus YDR195W, strain ref2 1.01 | locus YDR297W, strain sur2, hits give low values 1.01 | locus YDR318W, strain mcm21, hits give low values 0.996 | locus YDR334W, strain swr1, hits give low values 1.02 | locus YDR335W, strain msn5, hits give low values 1.02 | locus YDR388W, hits give low values 0.994 | locus YDR392W, strain spt3, hits give low values 0.997 | locus YDR502C, strain sam2, hits give low values 1.01 | locus YEL003W, strain gim4, hits give low values 1.02 | locus YEL037C, strain rad23, hits give low values 1.01 | locus YEL061C, strain CIN8 (second series), hits give low values 1.02 | locus YEL061C, strain CIN8, hits give low values 1.01 | locus YER015W, strain faa2, hits give low values 1.02 | locus YER016W, strain bim1, hits give low values 1.02 | locus YER110C, hits give low values 0.998 | locus YER111C, strain swi4, hits give low values 1.01 | locus YER155C, strain BEM2 (second series), hits give low values 1.04 | locus YER155C, strain BEM2, hits give low values 1.01 | locus YER167W, strain BCK2, hits give low values 1.01 | locus YFR010W, strain ubp6, hits give low values 1.04 | locus YGL078C, strain dbp3, hits give low values 1.01 | locus YGL086W, strain mad1, hits give low values 0.99 | locus YGL167C, strain pmr1, hits give low values 1.02 | locus YGL173C, strain kem1, hits give low values 1.02 | locus YGL227W, strain vid30, hits give low values 1.02 | locus YGL240W, strain doc1, hits give low values 1.02 | locus YGL248W, strain PDE1, hits give low values 1.02 | locus YGL253W, strain hxk2, hits give low values 1.03 | locus YGR135W, strain pre9, hits give low values 0.99 | locus YGR252W, strain gcn5, hits give low values 1.02 | locus YHR013C, strain ard1, hits give low values 1.04 | locus YHR027C, strain rpn1, hits give low values 1.02 | locus YHR030C, strain SLT2, hits give low values 0.969 | locus YHR079C, strain IRE1 (second series), hits give low values 0.985 | locus YHR079C, strain IRE1, hits give low values 0.973 | locus YHR094C, strain hxt1, hits give low values 1 | locus YHR129C, strain ARP1, hits give low values 1.01 | locus YHR142W, strain chs7, hits give low values 1.05 | locus YHR200W, strain rpn10, hits give low values 1 | locus YIL066C, strain RNR3, hits give low values 1.03 | locus YIL073C, strain SPO22, hits give low values 1.04 | locus YIL125W, strain kgd1, hits give low values 1 | locus YIR030C, strain dcg1, hits give low values 1 | locus YJL092W, strain hpr5, hits give low values 1.02 | locus YJL095W, strain BCK1 (second series), hits give low values 1.04 | locus YJL095W, strain BCK1, hits give low values 1.04 and 0.976 | locus YJL115W, strain asf1, hits give low values 1.04 | locus YJL129C, strain trk1, hits give low values 0.995 | locus YJL134W, strain LCB3, hits give low values 1.01 | locus YJL154C, strain vps35, hits give low values 1.01 | locus YJL164C, strain tpk1, hits give low values 1 | locus YJL166W, strain qcr8, hits give low values 1.03 | locus YJL168C, strain set2, hits give low values 0.996 | locus YJL187C, strain SWE1 (second series), hits give low values 1.02 | locus YJL187C, strain SWE1, hits give low values 1.01 | locus YJR043C, strain POL32, hits give low values 1.03 | locus YJR066W, strain TOR1, hits give low values 0.918 | locus YKL009W, strain mrt4, hits give low values 1.01 | locus YKL068W, hits give low values 0.997 | locus YKL085W, strain MDH1 (second series), hits give low values 1.01 | locus YKL085W, strain MDH1, hits give low values 1.01 | locus YKL160W, strain elf1, hits give low values 1.01 | locus YKR001C, strain vps1, hits give low values 1.01 | locus YKR026C, strain gcn3, hits give low values 1.03 | locus YKR091W, strain srl3, hits give low values 1.01 | locus YLL001W, strain dnm1, hits give low values 1 | locus YLL026W, hits give low values 1.02 | locus YLL041C, strain sdh2, hits give low values 1.02 | locus YLR027C, strain aat2, hits give low values 1.02 | locus YLR039C, strain RIC1, hits give low values 1.02 | locus YLR058C, strain SHM2, hits give low values 1.02 | locus YLR102C, strain apc9, hits give low values 0.999 | locus YLR113W, strain HOG1, hits give low values 1 | locus YLR221C, strain rsa3, hits give low values 1.02 | locus YLR258W, strain gsy2, hits give low values 1.01 | locus YLR262C, strain YPT6 (second series), hits give low values 1.01 | locus YLR262C, strain YPT6, hits give low values 1.06 | locus YLR268W, strain sec22, hits give low values 1 | locus YLR320W, strain mms22, hits give low values 1.04 | locus YLR330W, strain CHS5, hits give low values 1.01 | locus YLR342W, strain FKS1 (second series), hits give low values 1.01 | locus YLR342W, strain FKS1, hits give low values 1.02 | locus YLR357W, strain rsc2, hits give low values 1.04 | locus YLR370C, strain arc18, hits give low values 1.02 | locus YLR371W, strain rom2, hits give low values 0.99 | locus YLR384C, strain iki3, hits give low values 1.03 | locus YLR418C, strain cdc73, hits give low values 1 | locus YML016C, strain PPZ1, hits give low values 1.02 | locus YML032C, strain rad52, hits give low values 1.01 | locus YML120C, strain ndi1, hits give low values 1.01 | locus YML124C, strain tub3, hits give low values 1 | locus YMR058W, strain fet3, hits give low values 1.03 | locus YMR078C, strain ctf18, hits give low values 1 | locus YMR125W, strain sto1, hits give low values 1.03 | locus YMR129W, hits give low values 1.03 | locus YMR205C, strain PFK2, hits give low values 0.995 | locus YMR223W, strain ubp8, hits give low values 1.01 | locus YMR231W, strain pep5, hits give low values 1.01 | locus YMR263W, strain SAP30, hits give low values 1.02 | locus YMR307W, strain GAS1, hits give low values 1.02 | locus YNL067W, strain RPL9B, hits give low values 1.01 | locus YNL071W, strain lat1, hits give low values 1.01 | locus YNL128W, strain TEP1, hits give low values 1.02 | locus YNL153C, strain GIM3, hits give low values 1.02 | locus YNL183C, strain NPR1, hits give low values 0.928 | locus YNL209W, strain ssb2, hits give low values 1.02 | locus YNL233W, strain BNI4, hits give low values 1.02 | locus YNL248C, strain rpa49, hits give low values 1.02 | locus YNL250W, strain rad50, hits give low values 0.992 | locus YNL271C, strain bni1, hits give low values 0.996 | locus YNL298W, strain CLA4, hits give low values 1.01 | locus YNL307C, strain MCK1, hits give low values 1 | locus YNL322C, strain KRE1 (second series), hits give low values 1.01 | locus YNR049C, strain mso1, hits give low values 1.04 | locus YNR052C, strain pop2, hits give low values 0.995 | locus YOL012C, strain htz1 1.05 | locus YOL147C, strain pex11, hits give low values 0.999 | locus YOR001W, strain rrp6, hits give low values 1.02 | locus YOR061W, strain CKA2, hits give low values 1.02 | locus YOR069W, strain VPS5, hits give low values 1.01 | locus YOR070C, strain gyp1, hits give low values 1.02 | locus YOR080W, strain dia2, hits give low values 1.02 | locus YOR083W, strain WHI5, hits give low values 1.01 | locus YOR106W, strain vam3, hits give low values 1.02 | locus YOR136W, strain idh2, hits give low values 0.99 | locus YOR144C, strain elg1, hits give low values 0.996 | locus YOR184W, strain ser1, hits give low values 0.996 | locus YOR231W, strain MKK1, hits give low values 0.97 | locus YOR265W, strain rbl2, hits give low values 1.04 | locus YOR270C, strain vph1, hits give low values 1.01 | locus YOR290C, strain snf2, hits give low values 1 | locus YOR316C, strain cot1, hits give low values 0.998 | locus YPL051W, strain arl3, hits give low values 1.02 | locus YPL078C, strain atp4, hits give low values 1 | locus YPL106C, strain sse1, hits give low values 1.02 | locus YPL240C, strain hsp82, hits give low values 1.02 | locus YPL256C, strain CLN2, hits give low values 0.966 | locus YPR119W, strain clb2, hits give low values 0.992 | locus YPR141C, strain kar3, hits give low values 1 | locus YPR163C, strain tif3, hits give low values 0.996 | locus YPR167C, strain met16, hits give low values 0.995 | strain wtn01, hits give low values 1

Reference: PubChem BioAssay AID1159580 (chemical genetic matrix, 2015)
